Compound activity deposited in PubChem BioAssay by Broad Institute.
The entries come from a sample that favours hits as a whole.
aSyn 5UTR act: Activators via SNCA 5'UTR binding, MLPCN; alpha-synuclein 5'UTR reporter, activators screen; activity score, % (tested at 7.5 µM), hits read low; 300,000 tested, 7.1% active; in the data active = activity score below about -60%
Active calls of the source: *.

SMILES | aSyn 5UTR act
CC(c1ccon1)N(C)Cc1cn[nH]c1-c1ccc(-c2ccccc2)cc1 (stereo not drawn) | -135.2*
CN(C)c1ccc(Nc2ncnc3ccc(Br)cc23)cc1 | -71.6*
Cc1cc2nnc(SCC(=O)NCc3ccco3)n2c2ccccc12 | -184.1*
Cc1ccccc1OCc1nc2ccccc2c(=O)n1/N=C/c1ccco1 | -66.4*
O=[N+]([O-])c1ccc(N=Nc2c(O)[nH]c3ccc(F)cc23)cc1 | -82.0*
O=C(Cc1ccc(Br)cc1)NCc1ccccc1 | -66.9*
CCC(=O)N1CCN(c2ccc(NC(=O)c3ccco3)cc2)CC1 | -93.6*
CCC1(c2ccc(Cl)cc2)NC(=S)N(c2ccccc2)N1 (stereo not drawn) | -71.4*
S=C(Nc1cccc2ccccc12)NC1CCCCC1 | -195.3*
O=C(Nc1nnc(C2CC2)s1)c1cccs1 | -74.1*
N#CC(=C1CCCC1)c1nc(-c2cc3ccccc3oc2=O)cs1 | -231.7*
Nc1nc2c(ccc3ccccc32)s1 | -71.6*
O=Nc1ccc(O)c2ncccc12 | -235.5*
O=C(Nc1ccc2oc(-c3ccccc3)nc2c1)C1CCCO1 (stereo not drawn) | -161.9*
CC(C)C(=O)Nc1nc(-c2ccccc2)ns1 | -182.3*
Cc1cccc(C(=O)N2CCc3cc(-c4csc(NC(=O)CN5CCCC5)n4)ccc32)c1 | -74.1*
CN(C)c1ccc(/C=C/C(=O)c2ccccc2O)cc1 | -196.7*
Cc1ccc(-n2sc3ccccc3c2=O)cc1 | -121.2*
C/C(=N\Nc1ccccn1)c1ccc(N2CCOCC2)cc1 | -155.9*
Cc1nn(Cc2c(Cl)cccc2Cl)c(C)c1NC(=O)c1cn(-c2ccccc2)nc1-c1ccccc1 | 122.3
C=CCN(CC=C)C(=O)C1CCN(Cc2ccc(OCc3ccccc3)cc2)CC1 | -96.8*
Cc1cc(NC(c2cccnc2)c2ccc3cccnc3c2O)no1 (stereo not drawn) | 77.3
Cc1ccc(C(=O)Nc2nc(=O)n(C(=O)c3ccccc3Cl)s2)cc1 | -104.2*
Cc1ccc(NC(=O)Nc2ccc3c(c2)nnn3C)cc1C | -66.5*
O=C(NCCc1ccccc1)c1cnc2sccn2c1=O | -90.4*
SMILES | aSyn 5UTR act
Cc1ccc(C(=O)Nc2ccc3nc(C)sc3c2)s1 | -206.4*
CCOc1ccc(NCC(=O)N/N=C/C=C/c2ccccc2)cc1 | -84.4*
COc1ccc(-c2cc(C(=O)NCC(C)C)no2)cc1 | -99.3*
O=c1c2c3c(sc2nc2sc(CN4CCCCC4)cn12)CCCC3 | -87.0*
Cc1nc(-c2noc(-c3ccccc3Cl)n2)c(C(F)(F)F)o1 | -142.4*
O=C(/C=C/c1ccc(O)cc1)c1ccccc1 | -118.3*
CCn1c(C)cc(C=C2C(=O)c3ccccc3C2=O)c1C | -92.3*
O=C(Nc1nc2ccccc2s1)c1ccc(OCC2CCCO2)cc1 (stereo not drawn) | -88.6*
CCOC(=O)c1c(C)[nH]c(C(=O)Nc2ccc3c(c2)OCO3)c1C | -99.4*
CC(=O)NC(=S)Nc1ccc(-c2nc3ccc(C)cc3s2)cc1 | -271.7*
COC(=O)c1c(C)[nH]c(C(=O)/C=C/c2ccc(C)cc2)c1C | -73.0*
O=C(CSc1ccc(Cl)cc1)Nc1ccc(-c2nc3ccccc3[nH]2)cc1 | -94.1*
Cc1cc(C)nc(SCC(=O)N2CCc3ccccc32)n1 | -77.6*
COc1ccc(CNC(=O)Cc2cccs2)cc1 | -70.1*
O=C(NCc1ccco1)c1ccc(-c2cccc(Cl)c2)o1 | -73.8*
C(=C\c1ccccc1)/CSc1ccccn1 | -186.8*
COc1ccc2nc(NC(=O)Cc3cccs3)sc2c1 | -131.8*
CCn1c(C)nc2cc(C(=O)N/N=C/c3ccccc3)ccc21 | -83.1*
Fc1ccc(/C=N/NC(=S)Nc2cccnc2)cc1F | -85.6*
NC(N)=Nc1nc(C2COc3ccccc3O2)cs1 (stereo not drawn) | -64.0*
Cn1cccc1C1C=C(c2ccc(C(C)(C)C)cc2)Nc2ncnn21 (stereo not drawn) | -114.5*
Fc1ccccc1/C=N/Nc1ncnc2ccccc12 | -241.1*
O=C(Cc1cccs1)Nc1nc2ccccc2s1 | -82.2*
C/C(=N\Nc1ccc(C(=O)O)cc1)c1ccc(Cl)s1 | -87.0*
Nc1c2c(=O)oc(-c3ccccc3)cc2nn1-c1ccccc1 | -181.5*
SMILES | aSyn 5UTR act
O=C(/C=C/c1ccccc1[N+](=O)[O-])c1ccccc1Br | -78.5*
COc1ccc(-c2nnc(SC(C)C(=O)Nc3ccc4c(c3)OCCO4)o2)cc1 (stereo not drawn) | -100.7*
COc1ccc(C)c2sc(N(CCCN(C)C)C(=O)c3ccc4c(c3)OCCO4)nc12 | -97.0*
Clc1ccc2c(c1)[C@H]1OCC[C@H]1[C@@H](c1ccco1)N2 | -167.7*
CCN1CCN(C(=O)c2ccc(-c3nc4ccccc4s3)s2)CC1 | -65.7*
CN(c1ccc(C(=O)Nc2ccccn2)cc1)S(=O)(=O)c1ccccc1 | -132.8*
O=C(NNC(=O)c1ccccc1OCc1ccccc1)c1ccccc1F | -85.1*
O=C(Nc1ccccn1)C1COc2ccccc2O1 (stereo not drawn) | -176.8*
O=C(CSc1nnc(-c2ccc(O)cc2)o1)Nc1ccc2c(c1)OCCO2 | -82.9*
